S1P3 antag = antagonists of human S1P3 receptor; Q99500; CHO S1P3 NFAT-BLA reporter, FRET fluorescence, antagonist mode; inhibition, % at 4.98 µM; 170,000 tested, 0.27% active;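 active = inhibition above the plate cutoff, the mean inhibition of test wells on that plate plus 3 SD, cut at about 28% in these data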;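 note: cells challenged with S1P at its EC80 of 0.8 µM; blue over green emission ratio from cleaved BLA substrate after 4 h stimulation; 0% = S1P-stimulated wells and 100% = unstimulated DMSO-only wells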
Target sequence (Q99500 whole entry, looked up): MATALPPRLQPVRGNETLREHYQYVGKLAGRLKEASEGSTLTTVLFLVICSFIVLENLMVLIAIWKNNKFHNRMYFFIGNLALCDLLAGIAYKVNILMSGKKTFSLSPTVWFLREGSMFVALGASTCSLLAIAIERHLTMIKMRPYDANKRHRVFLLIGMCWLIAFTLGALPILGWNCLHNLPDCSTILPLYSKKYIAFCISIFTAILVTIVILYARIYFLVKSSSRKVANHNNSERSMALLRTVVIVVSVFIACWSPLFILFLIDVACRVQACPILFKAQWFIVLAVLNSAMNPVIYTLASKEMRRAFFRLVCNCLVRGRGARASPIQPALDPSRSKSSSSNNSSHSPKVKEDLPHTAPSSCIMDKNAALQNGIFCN
ROMK mod = modulators of human ROMK potassium channel; P48048; Tet-inducible ROMK, thallium flux fluorescence; actives lie on both sides; B-score at 10 µM; 130,000 tested, 2% active; AID 1918;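 active = signal ratio slope over the read window, or its plate-corrected B-score, at least 3 SD from the plate mean, either direction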;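 note: B-score of the F/F0 ratio slope over 7 to 12 s after thallium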
S1P4 antagonist = antagonists of human S1P4 receptor | O95977 | S1P4-expressing cells, antagonist mode, reporter read-out | inhibition, % at 4.98 µM | 220,000 tested, 0.26% active | AID 1510; in the data active = inhibition above about 29%;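 note: 0% = wells stimulated with agonist and 100% = vehicle wells without agonist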
S1P4 ag = activates the human S1P4 receptor; O95977; S1P4-expressing cell line, agonist reporter assay; activation, % at 4.98 µM; 220,000 tested, 0.35% active; in the data active = activation above about 11%;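 note: 0% = DMSO vehicle and 100% = reference agonist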
KCC2 mod = modulators of human KCC2 chloride dependent transport; B-score of Tl+ flux slope (higher = more flux/activation; lower = inhibition) at 10 µM; KCC2 cells, thallium flux FluoZin-2 fluorescence; 190,000 tested, 2.2% active; Q9H2X9;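 active = thallium flux slope and its plate-corrected score both differing from the plate sample mean at a set confidence after two filtering rounds, in either direction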;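 note: slope of fluorescence scaled to starting intensity during 10 to 20 s after thallium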
RAM network inh = blocks the yeast RAM network; S. cerevisiae dse1pr::URA3 reporter, 5-FOA growth OD615, 2 d; analog-sensitive cbk1-as2 kinase mutant strain; inhibition, % at 50 µM; 190,000 tested, 1.8% active;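 active = inhibition above a set limit, 3 SD over mean compound inhibition, cut at about 8.4% in these data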;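 note: 0% = DMSO-only wells with no growth and 100% = 10 µM 1-NA-PP1 full growth; inhibition rescues growth on 5-FOA so higher OD means more RAM inhibition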
KCC2 sec1 = confirmation of human KCC2 transport modulators; shares compounds with KCC2 mod; HEK293-KCC2, thallium flux, FluoZin2 fluorescence; active compounds read high; normalised thallium flux (F/F0 slope) at 10 µM; 3,700 tested, 15% active; AID 1713;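 active = thallium flux slope above the same plate's solvent-only control mean plus 3 SD; inconclusive = the two replicate wells disagree; inactive = no significant difference from solvent-only control wells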
KCC2 bumet counter = thallium flux despite bumetanide block in KCC2 cells, secondary assay 3; 3,700 tested, 49% active; HEK293-KCC2 + bumetanide/ouabain, thallium flux FluoZin2; active compounds read high; normalized thallium flux at 10 µM; AID 1714; shares compounds with KCC2 mod;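 active = thallium entry rate above the same plate's blocked-transporter control wells by more than 3 SD; inconclusive = the two repeat wells disagree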;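 note: raw slope of fluorescence over initial fluorescence between 10 and 20 s after thallium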
KCC2 sec2 = KCC2 (human) modulation, second secondary assay; shares compounds with KCC2 mod; HEK293-KCC2, thallium flux FluoZin2 fluorescence; actives lie on both sides; F/F0 rise rate, 10–20 s post-thallium; normalized thallium flux at 10 µM; 3,700 tested, 23% active; AID 1715;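 active = thallium flux slope more than 3 SD above or below the plate's solvent-only control mean, mostly below; inconclusive = the two repeat wells disagreed; inactive = no significant shift from solvent-only controls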;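 note: raw slope with 0.1% DMSO as baseline and bumetanide as block control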
HEK counter1 = counter-screen for KCC2 modulators: effect in parental HEK293 cells. 3,700 tested, 46% active. shares compounds with KCC2 mod. AID 1716. thallium flux rate (normalised fluorescence) at 10 µM. thallium flux FluoZin2, ouabain; baseline-ratio fluorescence slope, 10–20 s after thallium;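 active = thallium flux rate significantly above the same plate's solvent-only control wells, beyond their mean plus 3 SD; inconclusive = the two replicate wells gave conflicting results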
KCC2 retest ouab = KCC2 (human) modulation, ouabain retest; HEK293-KCC2, thallium flux FluoZin2 fluorescence; bidirectional: low = inhibitor, high = activator; raw Tl+ flux slope (below DMSO = inhibition, above = activation) at 10 µM; AID 1717; 3,700 tested, 48% active; shares compounds with KCC2 mod;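 active = thallium flux slope beyond 3 SD from same-plate DMSO control mean in most replicates, usually higher, sometimes lower; inconclusive = repeat tests gave conflicting results; inactive = no significant difference from controls in most replicates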;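 note: slope of initial-normalized fluorescence between seconds 10 and 20 after thallium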
HEK293 Tl flux2 = acts in parental HEK cells, second KCC2 counter-screen; shares compounds with KCC2 mod; HEK293 parental, thallium flux FluoZin-2 fluorescence slope; thallium flux slope at 10 µM; 3,700 tested, 33% active; AID 1718;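 active = thallium flux slope above the same plate's solvent-control mean plus 3 SD in both duplicate wells; inconclusive = duplicate wells that disagreed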;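 note: run without ouabain in cells lacking the KCC2 cotransporter; slope of fluorescence scaled to its starting value between 10 and 20 s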
Numbers without * were called inactive; ? = inconclusive; . = not tested or not shown. In the library only some 5.1% were active in any assay of this set; here they are far more common.

SMILES	S1P3 antag	ROMK mod	S1P4 antagonist	S1P4 ag	KCC2 mod	RAM network inh	KCC2 sec1	KCC2 bumet counter	KCC2 sec2	HEK counter1	KCC2 retest ouab	HEK293 Tl flux2
Cc1nnc(SC(C)C(=O)NC2CCCc3ccccc32)n1-c1ccccc1 (stereo unspecified)	-9.9	.	-2.5	-0.7	0.0909	0.6	.	.	.	.	.	.
CCOC(=O)c1cc2c(ccn2C)n1CC(=O)N1CCC(Cc2ccccc2)CC1	-10.6	.	-2.6	0.6	-5.88*	6.9	0.0109	0.00571	?	0.00788	0.0157*	0.0118
Cc1ccc(Cc2cnc(N3C(=N)SC(C)C3=O)s2)cc1 (stereo unspecified)	3.2	0.394	0.8	1.4	10.6*	1.8	0.012	0.0303*	0.0347	0.0183*	0.0303*	0.0106
Cc1ccccc1-n1c(=S)[nH]c2nc3c(cc2c1=O)CCCC3	6.0	0.508	-9.3	0.6	25*	2.7	0.0255*	0.0689*	0.0454*	0.0462*	0.0434*	0.035*
COc1ccccc1-n1c(SCC(N)=O)nc2sc3c(c2c1=O)CCC3	-6.7	1.99	-5.0	1.3	0.0727	.	.	.	.	.	.	.
Cc1csc(NC(=O)CSc2nnc(-c3ccccc3)o2)n1	.	.	-13.4	-1.8	-0.298	1.4	.	.	.	.	.	.
CCN(CC)c1ccc(C(=O)Nc2cccc(F)c2)cc1	31.8	.	6.2	-4.6	-3.3*	0.0	0.0185	0.00384	0.0269	?	0.0135	0.00943
O=c1c2cc3c(cc2[nH]c(=S)n1C1CCN(Cc2ccccc2)CC1)OCO3	1.0	0.963	5.3	-1.3	18.1*	0.0	0.0113*	0.0615*	0.0329	0.0167*	0.0441*	0.0112*
NS(=O)(=O)c1ccc(NC(=S)Nc2cc(Cl)c(Cl)cc2Cl)cc1	-12.0	0.799	-14.7	0.0	1.94	1.2	.	.	.	.	.	.
CC(NCc1ccccc1)c1ccccc1O (stereo unspecified)	-8.4	-0.106	0.8	0.0	0.806	.	.	.	.	.	.	.
CC(C)=C(NC(=O)c1ccccc1)C(=O)Nc1ccc(C(=O)O)cc1	-11.3	.	12.3	-1.5	0.436	.	.	.	.	.	.	.
O=c1c2sc3ccccc3c2[nH]c(=S)n1CCN1CCOCC1	0.2	1.9	3.0	-1.1	8.63*	0.1	0.0165	0.0165*	0.0331	0.0191*	0.0245*	0.0195*
CC1Cc2ccccc2N1C(=O)CSc1ncc(-c2ccc(F)cc2)n1C (stereo unspecified)	-3.6	.	-17.6	1.7	-4.17*	-0.5	0.00551	0.00359	0.0239*	0.00601*	0.0132*	?
S=c1[nH]nc(-c2ccco2)n1/N=C/c1ccccc1Cl	-10.0	.	-3.8	-1.1	10.4*	1.9	0.0118*	0.0363*	0.0369	0.0181*	0.0411*	0.0122*
Cc1sc2nnn(CC(=O)N3CCN(C(=O)c4ccco4)CC3)c(=O)c2c1C	-4.4	-0.772	-13.4	-1.2	1.09	.	.	.	.	.	.	.
O=C(Cc1ncc(C(F)(F)F)cc1Cl)NCCc1ccccc1	-9.4	-0.369	-3.8	0.3	-1.29	0.4	.	.	.	.	.	.
C/C(=N\NC(=O)c1cc(Br)ccc1O)c1cccs1	-9.9	1.3	-18.4	0.5	15*	4.4	0.00867	0.031*	0.0431*	0.0304*	0.0369*	0.0335*
Cc1c(C(=O)NCc2cccs2)oc2ccc(S(=O)(=O)N3CCOCC3)cc12	.	-1.61	-6.4	-0.4	0.779	-0.2	.	.	.	.	.	.
